In the library only some 1.5% were active in any assay of this set; here they are far more common.
mIDH1 inhibitor = blocks human mutant IDH1 R132H enzyme; IDH1-R132H enzyme, NADPH consumption, diaphorase/resazurin fluorescence; Potency, µM (highest dose often 76.6 µM), without a hit: at the top dose activity change, negative = inhibition, hits mostly inhibitors; actives 0.093% (n = 390,000); AID 602179; further: potency means the concentration at half of the fitted maximal effect; on the % scale 0 is the no-effect control and ±100 the full control effect; nearly all actives have a fitted effect of over 65% in size
Target sequence (O75874 whole entry R132H, stated change not applied): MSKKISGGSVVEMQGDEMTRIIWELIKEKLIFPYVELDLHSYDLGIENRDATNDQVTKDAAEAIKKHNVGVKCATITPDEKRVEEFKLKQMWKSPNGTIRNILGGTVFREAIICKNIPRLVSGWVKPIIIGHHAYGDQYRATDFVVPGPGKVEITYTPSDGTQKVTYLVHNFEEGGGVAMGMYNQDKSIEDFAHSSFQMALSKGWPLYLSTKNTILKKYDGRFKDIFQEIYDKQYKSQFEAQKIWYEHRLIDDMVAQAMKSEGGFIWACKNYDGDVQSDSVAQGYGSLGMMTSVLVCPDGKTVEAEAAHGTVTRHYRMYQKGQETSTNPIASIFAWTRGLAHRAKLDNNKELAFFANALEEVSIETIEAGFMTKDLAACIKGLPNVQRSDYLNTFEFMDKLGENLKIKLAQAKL
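IDH1-R132H (0.5 ug/mL dispensed) in pH 7.5 Tris buffer was preincubated 30 min with compound, then given a substrate mix of 0.016 mM NADPH and 2 mM alpha-KG for 80 min at room temperature; remaining NADPH was read by diaphorase/resazurin fluorescence.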
IL2 activator = activators of IL-2; IL-2 activation reporter assay, cell-based qHTS; stimulated with anti-CD3/CD4/CD28 beads; in transgenic mouse T cells; activation, % (series mostly up to about 46 µM); actives 0.065% (n = 360,000); in the data active means activation above about 50%; inconclusive means mostly about 30% to 49%; further: 0% is about no effect
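Unstimulated transgenic mouse T cells; 60-min compound exposure; bead-based TCR/CD4/CD28 stimulation; 18 h culture, 37 degrees C; dual fluorescence (EGFP, DsRed) plate cytometry.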
BRCA1 expr act = increases BRCA1 expression; Potency, µM (highest dose often 46.1 µM), for the others: at the top dose activation, actives largely listed as activators; actives 1.1% (n = 380,000); MCF7-BRCA1-FFLuc reporter, luminescence, 48 h; response scale: scaled: vehicle 0%, 10 µM genistein 100%; further: potency means the concentration at half of the fitted maximal effect; nearly all actives have a fitted effect of over 80% in size
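Cells: MCF7-BRCA1-FFLuc, 2000/well. Exposure: 48 h, 37 °C, 5% CO2. Read: luminescence, 15 min post-substrate. Controls: genistein 10 microM (maximal activation), DMSO (neutral).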
gsp ag = activates gsp, the McCune-Albright syndrome mutation. gsp mutant cells, cAMP HTRF, 30 min. Potency, µM (titrated, usually from 76.9 µM), inactives show at the top dose activation (cAMP increase), usual class: activators. actives 0.13% (n = 340,000); active means well fitted activation curve with a large enough effect; inconclusive means small, poorly fitted or top-dose-only effect, or another doubt; inactive means no such curve, though single readings can be large or run the other way; cell line not stated here;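 further: phosphodiesterase inhibitor Ro 20-1724 added with compounds to block cAMP breakdown; potency means the concentration at half of the fitted maximal effect; nearly all actives have a fitted effect of over 60% in size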
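Cells stably selected in G418 were plated at 2000/well, grown 16-24 hr, then given compounds in DMSO with the PDE inhibitor […] (300 uM solution added) for 30 min at 37C; cAMP was read by HTRF.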
gsp antagonist = antagonists of gsp mutant (McCune-Albright syndrome); Potency, µM (highest dose often 76.9 µM), for the others: at the top dose activity change, negative = inhibition, hits mostly inhibitors; gsp-mutant cells, cAMP HTRF, 30 min; AID 624288; actives 0.4% (n = 340,000); calls by dose curve; cell line not stated here;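 further: intracellular cAMP measured with PDE inhibitor Ro 20-1724 present during compound exposure; potency means the concentration at half of the fitted maximal effect; on the % scale 0 is the no-effect control and ±100 the full control effect; nearly all actives have a fitted effect of over 65% in size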
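Cells, 2000/well, grown 16–24 h in DMEM 10% FBS with 0.5 mg/ml G418, then compounds plus […] (300 uM addition stock), 30 min at 37C. cAMP read by HTRF (cAMP-d2 and anti-cAMP antibody-K in lysis buffer) after 30 min RT.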
* hit, by the source's call; ? = inconclusive; nt = no result given; [ ] = remark or other dose. Unless noted, the call rests on the fitted dose curve; in most records, active means well fitted curve in the direction sought with a large enough effect; inconclusive means small, poorly fitted or top-dose-only effect, or another doubt; inactive means no such curve, though single readings can be large; an effect the other way counts as inactive or inconclusive.

SMILES	mIDH1 inhibitor	IL2 activator	BRCA1 expr act	gsp ag	gsp antagonist
O=C(Nc1ccc(-n2ccc(C(F)(F)F)n2)cc1)c1cccs1	2.0%	-2.6	6.31µM*	-1.4%	-7.4%
COc1ccc(-c2coc3cc(O)ccc3c2=O)cc1O	12.8%	0.1	12.6µM*	nt	-4.9%
O=C(CSc1nnc(-c2ccccc2)o1)N1CCCC1	-6.6%	6.8	82.7%	-10.7%[15.4 µM]	2.3%
CN(C)c1ccc(C=NNC(=S)Nc2ccc(F)cc2)cc1	7.7%	-0.7	3.98µM*	7.9%	-18.3%
COCCn1c(COc2ccc(C)cc2)nc2ccccc21	7.5%	-0.3	11.2µM*	-51.0%	-19.8%
Cc1ccc(Cl)cc1N1CCN(C(=O)C2CCN(S(C)(=O)=O)CC2)CC1	-3.7%	-2.5	-3.7%	-1.3%	-13.7%
Cc1ccccc1Cn1c2ccccc2c2cnn(CC(=O)NCCCc3ccccc3)c(=O)c21	-12.8%	nt	nt	nt	nt
Cc1ccc(NC(=S)NCC2CCN(C(C)c3ccccc3)C2)cc1 (configuration not stated)	1.8%	-0.5	-3.4%	18.1%	14.7%
Cc1ccc(C)c(NC(=O)c2cc(S(=O)(=O)N3CCCCC3)ccc2N2CCOCC2)c1	-2.7%	-0.4	-34.0%	21.0%	?
COc1cc(Cl)ccc1OCc1cc(C(=O)N2C[C@@H]3CCC[C@H]2C3)no1	6.7%	-0.2	?	1.4%[15.4 µM]	1.7%
O=C(Nc1nc(-c2ccccc2)cs1)NC1CCCCC1	0.6%	2.7	21.4%	-0.3%	2.4%
Cc1cc(C)nc(N2CCC(C(=O)N3CCN(c4cc(Cl)ccc4C)CC3)CC2)n1	3.0%	-3.5	-38.4%	?	28.2µM*
COC(c1ccccc1)c1nnc(CCC(=O)N(C)Cc2cccc(-n3cccn3)c2)o1 (configuration not stated)	-1.1%	5.5	12.6µM*	?	-4.7%
O=C(CCN1C(=O)/C(=C/C=C/c2ccccc2)SC1=S)Nc1cccnc1	-2.7%	69.0*	-5.1%	25.0%	16.0%
CN(Cc1ccccc1)C(=O)c1ccc2c(c1)N(Cc1ccc(Cl)cc1)C(=O)c1ccccc1S2=O (configuration not stated)	10.8%	nt	5.2%	nt	nt
CCOC(=O)COc1ccc2c(=O)c(-c3ccccc3)coc2c1	2.9%	-2.5	-16.3%	-55.7%	?
Nc1nc(=S)[nH]c(N)c1N	nt	nt	-8.2%	nt	nt
CC(=O)NCCN=C(C)c1sc2ccccc2c1O	-10.3%	-0.2	12.6µM*	2.9%	-11.9%
Cc1ccccc1NC(=O)CSc1ccc(-c2ccc(-n3cccn3)cc2)nn1	6.2%	-1.3	0.2%	4.5%	-1.7%
CCCC(=O)NNc1c2ccccc2nc2ccccc12	3.5%	-0.5	-1.0%	-31.9%	-19.0%
O=C(COc1ccccc1[N+](=O)[O-])OCC(=O)c1ccc(Br)s1	2.0%	1.3	-18.6%	10µM*	21.7%
CCc1ccc(NC(=O)CCC(=O)c2ccc(C)cc2)cc1	3.2%	1.0	-11.8%	32.9%	-12.3%
CC1=C(SCc2ccccc2)C(=O)c2ccccc2C1=O	0.5%	0.0	-108.3%	11.2µM*	-11.6%
Cc1ccccc1/C=C1\Sc2ccc(C(=O)N3CCN(c4ccccn4)CC3)cc2N(C)C1=O	-7.1%	1.3	-15.1%	-53.3%	?
O=C1OC(c2ccccc2)=C/C1=C/N1CCCCC1	3.1%	-1.7	3.98µM*	-20.4%	-14.5%
SMILES	mIDH1 inhibitor	IL2 activator	BRCA1 expr act	gsp ag	gsp antagonist
O=C(C1=C(O)C(=O)N(CCN2CCOCC2)C1c1ccc(Cl)cc1)c1cc2ccccc2o1 (configuration not stated)	-9.6%	0.3	-14.4%	?	5.2%
COc1cc(NC(=O)/C=C/c2ccccc2[N+](=O)[O-])cc(OC)c1	2.2%	0.6	-0.8%	2.8%	7.0%
O=[N+]([O-])c1cc(S(=O)(=O)N2CCCCCC2)ccc1F	46.5µM*	-0.5	-99.3%	10.9%	18.4%
CCOc1ccc(N(CC(=O)NCc2ccccc2C)S(C)(=O)=O)cc1	3.4%	1.9	11.2µM*	18.6%	2.0%
COc1ccc(NC(=O)/C=C/c2ccc(S(=O)(=O)N3CCOCC3)cc2)cc1	8.4%	1.3	4.2%	9.4%	6.9%
COc1ccccc1NC(=O)c1ccc(-c2nn(C)c(=O)c3ccccc23)cc1	2.8%	-2.0	-32.7%	0.8%[15.4 µM]	39.8µM*
Cc1ccc(C(=O)Nc2nccs2)s1	20.2%	-0.7	11.2µM*	3.3%	18.4%
CN(C)S(=O)(=O)c1ccc(Cl)c(NC(=O)CN2CCN(Cc3ccc4c(c3)OCO4)CC2)c1	3.3%	1.0	-36.0%	10.0%	11.2µM*
